Test results as given in PubChem BioAssay (Tox21).
Values without a mark were called inactive. Records with an inconclusive call do not appear. Where a call stands in place of a potency, no number is given. Calls of active or inactive are those of the source. Unless noted, calls follow the shape of the full dose curve.

Experiments:
[1] = Nuclear factor erythroid 2-related factor 2/antioxidant responsive element (Nrf2/ARE) small molecule agonists: qHTS cell viability counter screen in human keratinocytes (AID 1919968; active = well fitted curve in the direction sought with a large enough effect in the repeat runs; an effect the other way counts as inactive or inconclusive; also: nearly all actives have a fitted effect of over 55% in size; also: potency is read from the fitted curve at half-maximal effect)
Procedure, shortened: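 Viability counter-screen: KeratinoSens reporter cells, DMSO-delivered compounds, 23 h at 37 C, CellTiter-Fluor fluorescence.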

[2] = target: Gonadotropin-releasing hormone receptor (Homo sapiens) (UniProt P30968); experiment: Human gonadotropin-releasing hormone receptor (GnRHR) small molecule agonists, calcium flux assay in GnRHR-HEK293 cells (AID 1920063); also: nearly all actives have a fitted effect of over 35% in size
Gonadotropin-releasing hormone receptor (Homo sapiens), sequence (P30968 whole entry, looked up): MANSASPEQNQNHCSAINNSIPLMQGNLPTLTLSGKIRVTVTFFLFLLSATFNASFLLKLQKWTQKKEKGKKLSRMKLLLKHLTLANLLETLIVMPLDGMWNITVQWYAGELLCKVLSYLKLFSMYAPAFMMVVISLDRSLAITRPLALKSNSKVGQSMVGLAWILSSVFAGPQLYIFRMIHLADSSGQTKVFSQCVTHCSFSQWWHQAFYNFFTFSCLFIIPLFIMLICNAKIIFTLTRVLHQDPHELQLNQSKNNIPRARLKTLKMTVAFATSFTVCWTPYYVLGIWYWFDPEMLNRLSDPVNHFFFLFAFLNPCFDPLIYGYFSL
Procedure, shortened: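 Tox21-format agonist screen using human GnRHR-expressing HEK293 cells and a fluorescent calcium dye; kinetic 3-min fluorescence reading after compound addition, 15-point concentration series run in triplicate.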

[3] = G protein-coupled receptor (GPCR) small molecule agonists, calcium flux assay: HEK293 wild type cell line counter screen (AID 1920065)
Procedure, shortened: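 In this agonist-mode screen, ATP is the positive control and DMSO the vehicle. Cells grow 18 h before a 1 h dye incubation at 37 C; signal is taken at Ex/Em 480/540 over 3 min.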

[4] = p53 small molecule agonists, cell-based qHTS assay with human liver microsomes (AID 1963577);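 also: p53 response element beta-lactamase reporter cells with liver microsomes plus NADPH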
Procedure, shortened: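 16 h, 37 C exposure of p53RE-bla cells to compounds with human liver microsomes and NADPH (0.5 mg/mL final each); detection via LiveBLAzer mixture, 2 h dark at room temperature.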

[5] = p53 small molecule agonists, cell-based qHTS assay with rat liver microsomes (AID 1963578)
Procedure, shortened: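 With rat liver microsomes and NADPH present (0.5 mg/mL final each), p53RE-bla cells are treated with compound for 16 h at 37 C. LiveBLAzer detection mixture is then applied for 2 h at room temperature in the dark.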

[6] = p53 small molecule agonists, cell-based qHTS assay with human liver microsomes: qHTS cell viability counter screen (AID 1963579); also: nearly all actives have a fitted effect of over 45% in size; also: potency is read from the fitted curve at half-maximal effect
Procedure, shortened: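 In this multiplexed counter screen, the reporter plates were subsequently treated with CellTiter-Glo so that cell viability, reflected by luminescence, could be recorded for p53RE-bla cells dosed 16 h with compounds under microsomal activation (HLM and NADPH).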

[7] = p53 small molecule agonists, cell-based qHTS assay with rat liver microsomes: qHTS cell viability counter screen (AID 1963580); also: nearly all actives have a fitted effect of over 45% in size
Procedure, shortened: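 Intracellular ATP, by CellTiter-Glo luminescence, defines viability. HCT-116 p53RE-bla cells, 4,000 per well, were compound-treated in the presence of rat liver microsomes and NADPH for 16 h at 37 C.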

[8] = p53 small molecule agonists, cell-based qHTS assay: qHTS cell viability counter screen (AID 1963581); also: nearly all actives have a fitted effect of over 45% in size
Procedure, shortened: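 Compounds are pinned onto HCT-116 p53RE-bla cells and left 16 h at 37 C. Following the reporter FRET read, ATP is quantified by CellTiter-Glo luminescence after 30 min at room temperature.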

[9] = target: 5-hydroxytryptamine receptor 2A (Homo sapiens) (UniProt P28223); experiment: 5-hydroxytryptamine receptor 2A (HTR2A) small molecule antagonists, cell-based qHTS assay (AID 1963586); also: nearly all actives have a fitted effect of over 45% in size
5-hydroxytryptamine receptor 2A (Homo sapiens), sequence (P28223 whole entry, looked up): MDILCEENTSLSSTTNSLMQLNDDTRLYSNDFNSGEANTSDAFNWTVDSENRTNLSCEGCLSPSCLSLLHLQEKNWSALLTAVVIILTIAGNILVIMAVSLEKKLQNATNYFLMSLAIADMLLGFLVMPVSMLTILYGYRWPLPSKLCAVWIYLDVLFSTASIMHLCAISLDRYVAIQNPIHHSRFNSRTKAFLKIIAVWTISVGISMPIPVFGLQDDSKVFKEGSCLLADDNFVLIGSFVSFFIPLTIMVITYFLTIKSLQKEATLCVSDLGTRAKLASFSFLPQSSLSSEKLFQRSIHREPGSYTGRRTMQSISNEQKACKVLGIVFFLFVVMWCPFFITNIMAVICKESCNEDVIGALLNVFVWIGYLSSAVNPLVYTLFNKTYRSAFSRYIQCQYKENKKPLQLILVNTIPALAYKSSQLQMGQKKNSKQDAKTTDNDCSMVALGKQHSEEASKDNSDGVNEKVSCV
Procedure, shortened: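 Antagonist-mode intracellular calcium assay: DOI (4 nM) added after 5 min compound pre-incubation at room temperature to dye-loaded HTR2A-CHO cells. Fluorescence followed for 3 min, sampled every second.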

[10] = target: 5-hydroxytryptamine receptor 2A (Homo sapiens) (UniProt P28223); experiment: 5-hydroxytryptamine receptor 2A (HTR2A) small molecule agonists, cell-based qHTS assay (AID 1963587); also: nearly all actives have a fitted effect of over 30% in size
Procedure, shortened: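 Kinetic calcium-flux fluorescence (2 min, 1 sec intervals) after compound addition in agonist mode. HTR2A-CHO cells were cultured 18 h, then dye-loaded 1 h at 37 C.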

[11] = target: Muscarinic acetylcholine receptor M1 (Homo sapiens) (UniProt P11229); experiment: Cholinergic receptor muscarinic 1 (CHRM1) small molecule agonists, cell-based qHTS assay (AID 1963589); also: nearly all actives have a fitted effect of over 35% in size
Muscarinic acetylcholine receptor M1 (Homo sapiens), sequence (P11229 whole entry, looked up): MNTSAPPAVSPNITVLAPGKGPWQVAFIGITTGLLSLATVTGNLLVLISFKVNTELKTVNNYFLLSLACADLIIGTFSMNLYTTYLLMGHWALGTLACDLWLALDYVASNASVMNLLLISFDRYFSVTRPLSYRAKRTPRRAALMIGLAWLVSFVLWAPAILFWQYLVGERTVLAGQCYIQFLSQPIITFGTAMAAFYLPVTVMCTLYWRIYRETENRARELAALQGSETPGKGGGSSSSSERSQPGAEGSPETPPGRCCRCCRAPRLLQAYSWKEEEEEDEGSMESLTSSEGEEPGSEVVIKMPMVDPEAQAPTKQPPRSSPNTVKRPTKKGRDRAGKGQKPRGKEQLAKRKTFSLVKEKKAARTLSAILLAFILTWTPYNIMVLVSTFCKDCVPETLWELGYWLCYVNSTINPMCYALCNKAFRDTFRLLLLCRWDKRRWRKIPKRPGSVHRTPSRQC
Procedure, shortened: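 Stable CHRM1-CHO cells (human receptor) were incubated 18 h, dye-loaded for 1 h at 37 C and exposed to test compounds for agonist activity, with calcium-dependent fluorescence followed kinetically.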

[12] = target: Beta-2 adrenergic receptor (Homo sapiens) (UniProt P07550); experiment: Adrenergic beta2 receptor (ADRB2) small molecule antagonists, cell-based qHTS assay (AID 1963592); also: series mostly up to about 92 µM; nearly all actives have a fitted effect of over 50% in size
Beta-2 adrenergic receptor (Homo sapiens), sequence (P07550 whole entry, looked up): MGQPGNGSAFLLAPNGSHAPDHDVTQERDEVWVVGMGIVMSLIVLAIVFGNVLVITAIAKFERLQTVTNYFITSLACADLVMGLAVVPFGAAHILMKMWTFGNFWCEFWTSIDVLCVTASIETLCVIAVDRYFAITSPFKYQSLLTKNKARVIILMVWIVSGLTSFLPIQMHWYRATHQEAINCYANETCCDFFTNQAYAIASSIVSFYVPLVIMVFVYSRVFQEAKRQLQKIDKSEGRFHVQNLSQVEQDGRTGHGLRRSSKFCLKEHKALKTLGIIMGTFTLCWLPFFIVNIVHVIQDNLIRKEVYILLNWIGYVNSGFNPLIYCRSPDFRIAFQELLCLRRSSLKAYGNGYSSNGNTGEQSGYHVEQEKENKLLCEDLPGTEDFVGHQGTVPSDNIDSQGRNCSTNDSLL
Procedure, shortened: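 Cells (CHO, stable ADRB2 overexpression) incubated 18-20hr at 37C; compounds added from DMSO; agonist mix (1nM isoproterenol, 100uM IBMX, 25uM Ro-20-1724) added; 0.5hr RT; d2-cAMP and anti-cAMP-cryptate added; 1hr RT; 665/615 nm read.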

[13] = target: Beta-2 adrenergic receptor (Homo sapiens) (UniProt P07550); experiment: Adrenergic beta2 receptor (ADRB2) small molecule agonists, cell-based qHTS assay (AID 1963593);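 also: CHO cells stably overexpressing human ADRB2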
Procedure, shortened: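 CHO cells stably over-expressing ADRB2 were plated overnight at 37C, then dosed with compounds plus a stimulation mix containing 100uM IBMX and 25uM Ro-20-1724 for 0.5hr at room temperature. cAMP was measured by HTRF competition, 1hr.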

[14] = target: D(2) dopamine receptor (Homo sapiens) (UniProt P14416); experiment: Dopamine D2 receptor (DRD2) small molecule agonists, cell-based qHTS assay (AID 1963594); also: nearly all actives have a fitted effect of over 35% in size
D(2) dopamine receptor (Homo sapiens), sequence (P14416 whole entry, looked up): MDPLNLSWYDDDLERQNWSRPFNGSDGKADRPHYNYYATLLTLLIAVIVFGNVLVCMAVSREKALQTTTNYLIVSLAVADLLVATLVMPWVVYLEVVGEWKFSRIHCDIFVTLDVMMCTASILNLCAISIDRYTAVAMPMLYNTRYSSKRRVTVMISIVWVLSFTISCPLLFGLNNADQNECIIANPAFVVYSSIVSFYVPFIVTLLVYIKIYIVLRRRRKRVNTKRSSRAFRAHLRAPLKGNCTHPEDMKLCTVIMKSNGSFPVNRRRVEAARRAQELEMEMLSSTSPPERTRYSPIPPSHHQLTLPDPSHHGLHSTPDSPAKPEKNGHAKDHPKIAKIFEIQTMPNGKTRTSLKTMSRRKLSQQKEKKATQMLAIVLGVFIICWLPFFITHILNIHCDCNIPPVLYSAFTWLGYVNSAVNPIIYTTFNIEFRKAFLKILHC
Procedure, shortened: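 cAMP accumulation in DRD2-HEK293 cells measured by HTRF after 1 h detection; compounds added 10 min before NKH477 (200nM […]) forskolin-analogue stimulation, 30 min at room temperature, with Ro20-1724 present at 0.1 mM final.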

[15] = target: KiSS-1 receptor (Homo sapiens) (UniProt Q969F8); experiment: Human kisspeptin (KISS1R) small molecule agonists, calcium flux assay in KISS1R-HEK293 cells (AID 1920064; active = well fitted curve in the direction sought with a large enough effect in the repeat runs; an effect the other way counts as inactive or inconclusive)
KiSS-1 receptor (Homo sapiens), sequence (Q969F8 whole entry, looked up): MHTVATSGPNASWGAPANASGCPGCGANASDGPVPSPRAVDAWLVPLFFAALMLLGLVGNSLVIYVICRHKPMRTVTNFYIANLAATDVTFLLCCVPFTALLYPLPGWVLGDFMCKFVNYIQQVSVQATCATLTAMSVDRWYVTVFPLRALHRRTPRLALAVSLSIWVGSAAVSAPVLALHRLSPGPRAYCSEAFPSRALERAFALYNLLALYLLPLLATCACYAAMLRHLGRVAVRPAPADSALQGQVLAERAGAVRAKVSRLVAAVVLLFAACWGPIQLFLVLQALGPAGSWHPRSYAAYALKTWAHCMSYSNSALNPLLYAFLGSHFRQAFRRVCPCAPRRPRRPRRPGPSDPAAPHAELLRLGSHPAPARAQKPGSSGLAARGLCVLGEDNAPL
Procedure, shortened: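 Intracellular calcium mobilization in KISS1R-HEK293 cells was recorded by fluorescence (Ex/Em 480/540) for 3 min following compound addition to cells pre-loaded 1 h with calcium dye.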

[16] = p53 small molecule agonists, cell-based qHTS assay (AID 1963582; active = well fitted activation curve with a large enough effect in the signal ratio in the repeat runs, not every such curve was filed as active; the % refers to the signal ratio)
Procedure, shortened: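 Agonist activity was scored from beta-lactamase FRET fluorescence in p53RE-bla cells treated 16 h at 37 C with compounds in DMSO, substrate incubation being 2 h at room temperature.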

[17] = target: Muscarinic acetylcholine receptor M1 (Homo sapiens) (UniProt P11229); experiment: Cholinergic receptor muscarinic 1 (CHRM1) small molecule antagonists, cell-based qHTS assay (AID 1963588); also: nearly all actives have a fitted effect of over 40% in size; also: potency is read from the fitted curve at half-maximal effect
Procedure, shortened: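 CHRM1-CHO calcium-flux assay, antagonist mode. Cells were seeded 18 h, dye-loaded 1 h at 37 C and given compound for 5 min at RT, then acetylcholine was added at 50nM. FDSS fluorescence was read 3 min; 15 concentrations, three runs.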

[18] = cAMP Responsive Elements (CRE) small molecule agonists, cell-based qHTS assay (AID 1963590)
Procedure, shortened: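 FRET-based beta-lactamase readout (LiveBLAzer B/G, 2 h RT) quantified CRE activation in HEK 293T CRE-bla cells after 3 h treatment with DMSO-dissolved compounds.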

[19] = cAMP Responsive Elements (CRE) small molecule antagonists, cell-based qHTS assay (AID 1963591; active = well fitted inhibition curve with a large enough effect in the signal ratio in the repeat runs, not every such curve was filed as active; the % refers to the signal ratio)
Procedure, shortened: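 qHTS in CRE-bla HEK 293T cells: compound in DMSO, then 0.25 uM NKH477 (final), 3 h at 37 °C/5% CO2; beta-lactamase FRET read-out after 2 h substrate incubation.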

[20] = target: D(2) dopamine receptor (Homo sapiens) (UniProt P14416); experiment: Dopamine D2 receptor (DRD2) small molecule antagonists, cell-based qHTS assay (AID 1963595; active = well fitted inhibition curve with a large enough effect in the signal ratio in the repeat runs, with a control signal flat; the % refers to the signal ratio)
Procedure, shortened: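 Antagonism was scored as restored cAMP in HEK293-DRD2 cells. These cells were stimulated with 200 nM NKH477 and 12 nM quinpirole for 30 min at room temperature, in the presence of 0.1 mM Ro20-1724.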

Structure (SMILES) | Potency [1] | Potency [2] | Potency [3] | Potency [4] | Potency [5] | Potency [6] | Potency [7] | Potency [8] | Potency [9] | Potency [10] | Potency [11] | Potency [12] | Potency [13] | Potency [14] | Potency [15] | Potency [16] | Potency [17] | Potency [18] | Potency [19] | Potency [20]
O=C1NC(=O)[C@@H]2CC=CC[C@H]12 | inactive | inactive | inactive | inactive | inactive | inactive | inactive | inactive | inactive | inactive | inactive | inactive | inactive | inactive |  |  |  |  |  | 
C[Si](Cl)(c1ccccc1)c1ccccc1 | inactive | inactive |  | inactive | inactive | inactive | inactive | inactive |  |  |  | inactive |  | inactive | inactive | inactive | inactive | inactive | inactive | inactive
CC=O | 28.6 µM (active) | inactive | inactive | inactive | inactive | 47.9 µM (active) |  |  | inactive |  | inactive | inactive |  | inactive |  |  | 3.5 µM (active) |  |  | inactive
CC(C)NCC(O)COc1ccc(CCOCC2CC2)cc1 (stereo unspecified) | inactive | inactive |  |  | inactive | inactive | inactive | inactive |  | inactive | inactive |  |  |  | inactive | inactive | inactive | inactive |  | inactive
CCCCCCCCCCCCCC(=O)OC | inactive | inactive |  |  |  | inactive | inactive | inactive | inactive | inactive | inactive | inactive |  |  | inactive |  | inactive | inactive | inactive | 
NCCN1CCOCC1 | inactive | inactive | inactive | inactive | inactive |  | inactive |  | inactive | inactive | inactive | inactive |  | inactive |  | inactive |  |  | inactive | inactive
O=C(O)CCCl | inactive | inactive | inactive | inactive |  | inactive | inactive | inactive | inactive |  | inactive |  | inactive | inactive |  | inactive | inactive |  |  | inactive
COc1cc(C(C)=O)ccc1OCCCN1CCC(c2noc3cc(F)ccc23)CC1 | inactive | inactive | inactive |  |  |  | inactive | inactive |  | inactive | inactive |  |  | inactive |  |  | 3.65 µM (active) | inactive | inactive | 
C[C@H](CCC(=O)O)[C@H]1CC[C@H]2[C@@H]3[C@H](O)C[C@@H]4C[C@H](O)CC[C@]4(C)[C@H]3CC[C@]12C | inactive |  | inactive | inactive | inactive | inactive | inactive | inactive |  |  |  | inactive |  | inactive | inactive | inactive | inactive |  |  | 
CC1CCC(CO)CC1 (stereo unspecified) | inactive | inactive | inactive |  |  | inactive | inactive | inactive | inactive | inactive | inactive | inactive | inactive | inactive |  |  | inactive | inactive | inactive | inactive
COc1cccc(N)c1 | inactive |  | inactive | inactive | inactive | inactive | inactive | inactive | inactive | inactive | inactive |  |  | inactive | inactive | inactive | inactive | inactive | inactive | inactive
Cn1c(=O)c2c(ncn2CCO)n(C)c1=O | inactive | inactive | inactive |  |  | inactive | inactive | inactive | inactive | inactive | inactive | inactive |  | inactive |  |  | inactive | inactive | inactive | inactive
